Inconclusive results are not listed. A call without a number means that no potency is given here. The source made the active and inactive calls. Calls follow the shape of the dose curve; as a rule, active = well fitted curve in the direction sought with a large enough effect; inconclusive = small, poorly fitted or top-dose-only effect, or another doubt; inactive = no such curve, though single readings can be large; an effect the other way counts as inactive or inconclusive.
Tests used:
[1] = Quantitative High-Throughput drug screen in 47 multiple myeloma cell lines against the NCATS MIPE library collection: Karpas620_DSMZ cell viability assay (AID 1918959); also: nearly all actives have a fitted effect of over 30% in size; also: potency is read from the fitted curve at half-maximal effect
How it was run: (§1)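 qHTS of the MIPE 4.0 collection: 500 myeloma cells/well, 48 h drug exposure at 37C in 5% CO2, then CellTiter-Glo for 5 min at room temperature before luminescence reading.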

[2] = Quantitative High-Throughput drug screen in 47 multiple myeloma cell lines against the NCATS MIPE library collection: KMM1_JCRB cell viability assay (AID 1918960); also: nearly all actives have a fitted effect of over 30% in size; also: potency is read from the fitted curve at half-maximal effect
How it was run: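 500 cells/well; MIPE 4.0 library pinned in; 48 h, 37 °C, 5% CO2; CellTiter-Glo ATP luminescence. Controls: DMSO = 100% viability, medium only = 0%.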

[3] = Quantitative High-Throughput drug screen in 47 multiple myeloma cell lines against the NCATS MIPE library collection: Karpas417_ECACC cell viability assay (AID 1918961); details: Karpas417 myeloma viability, CellTiter-Glo ATP luminescence, 48 h; also: potency is read from the fitted curve at half-maximal effect
How it was run: (§2)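 Luminescent ATP measurement with CellTiter-Glo gives viability, scaled between DMSO-only wells (100%) and media-only wells (0%). Cells, 500 per well, faced library compounds for 48 hours at 37C.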

[4] = Quantitative High-Throughput drug screen in 47 multiple myeloma cell lines against the NCATS MIPE library collection: KHM11_PLB cell viability assay (AID 1918962); details: KHM11 myeloma cell viability, CellTiter-Glo ATP luminescence, 48 h; also: potency is read from the fitted curve at half-maximal effect; nearly all actives have a fitted effect of over 35% in size
How it was run: as §1

[5] = Quantitative High-Throughput drug screen in 47 multiple myeloma cell lines against the NCATS MIPE library collection: JIM3_ECACC cell viability assay (AID 1918963; also: nearly all actives have a fitted effect of over 35% in size; also: potency is read from the fitted curve at half-maximal effect)
How it was run: as §1

[6] = Quantitative High-Throughput drug screen in 47 multiple myeloma cell lines against the NCATS MIPE library collection: JIM1_ECACC cell viability assay (AID 1918964; also: potency is read from the fitted curve at half-maximal effect)
How it was run: (§3)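 Primary qHTS used for cherry-picking: cells at 500/well, library compounds for 48 h (37C, 5% CO2), luminescent ATP assay.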

[7] = Quantitative High-Throughput drug screen in 47 multiple myeloma cell lines against the NCATS MIPE library collection: INA6_PLB cell viability assay (AID 1918965; also: potency is read from the fitted curve at half-maximal effect; nearly all actives have a fitted effect of over 55% in size); details: INA6 myeloma viability, CellTiter-Glo ATP luminescence, 48 h
How it was run: as §2

[8] = Quantitative High-Throughput drug screen in 47 multiple myeloma cell lines against the NCATS MIPE library collection: JJN3_DSMZ cell viability assay (AID 1918966; also: nearly all actives have a fitted effect of over 50% in size; also: potency is read from the fitted curve at half-maximal effect)
How it was run: as §3

[9] = Quantitative High-Throughput drug screen in 47 multiple myeloma cell lines against the NCATS MIPE library collection: H1112_PLB cell viability assay (AID 1918967; also: nearly all actives have a fitted effect of over 30% in size; also: potency is read from the fitted curve at half-maximal effect)
How it was run: as §3

[10] = Quantitative High-Throughput drug screen in 47 multiple myeloma cell lines against the NCATS MIPE library collection: Karpas25_ECACC cell viability assay (AID 1918968; also: potency is read from the fitted curve at half-maximal effect; nearly all actives have a fitted effect of over 35% in size); details: Karpas25 myeloma viability, CellTiter-Glo ATP, 48 h
How it was run: as §3

[11] = Quantitative High-Throughput drug screen in 47 multiple myeloma cell lines against the NCATS MIPE library collection: KMS27_JCRB cell viability assay (AID 1918970); also: nearly all actives have a fitted effect of over 30% in size; also: potency is read from the fitted curve at half-maximal effect
How it was run: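 Each line is seeded at 500 cells per well and treated with library compounds for 48 hours under 37 °C, 5% CO2. CellTiter-Glo is then added for 5 min at room temperature before median relative luminescence is recorded.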

[12] = Quantitative High-Throughput drug screen in 47 multiple myeloma cell lines against the NCATS MIPE library collection: KMS12BM_JCRB cell viability assay (AID 1918971); also: nearly all actives have a fitted effect of over 35% in size; also: potency is read from the fitted curve at half-maximal effect
How it was run: (§4)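 Inhibition of cell viability is measured here. Each line was plated at 500 cells per well, treated with MIPE 4.0 drugs, kept 48 hours at 37C, then assayed for ATP content by CellTiter-Glo luminescence.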

[13] = Quantitative High-Throughput drug screen in 47 multiple myeloma cell lines against the NCATS MIPE library collection: KMS12PE_JCRB cell viability assay (AID 1918972); also: nearly all actives have a fitted effect of over 30% in size; also: potency is read from the fitted curve at half-maximal effect; as to viability: series mostly up to about 46 µM
How it was run: as §2

[14] = Quantitative High-Throughput drug screen in 47 multiple myeloma cell lines against the NCATS MIPE library collection: KMS20_JCRB cell viability assay (AID 1918973); also: nearly all actives have a fitted effect of over 45% in size; also: potency is read from the fitted curve at half-maximal effect
How it was run: as §3

[15] = Quantitative High-Throughput drug screen in 47 multiple myeloma cell lines against the NCATS MIPE library collection: KMS21BM_JCRB cell viability assay (AID 1918974); details: ATP luminescence, 48 h; also: potency is read from the fitted curve at half-maximal effect
How it was run: as §3

[16] = Quantitative High-Throughput drug screen in 47 multiple myeloma cell lines against the NCATS MIPE library collection: KMS26_JCRB cell viability assay (AID 1918975); details: KMS26 myeloma cells viability, CellTiter-Glo ATP, 48 h; also: potency is read from the fitted curve at half-maximal effect; nearly all actives have a fitted effect of over 45% in size
How it was run: as §4

[17] = Quantitative High-Throughput drug screen in 47 multiple myeloma cell lines against the NCATS MIPE library collection: MMM1_PLB cell viability assay (AID 1918976); also: nearly all actives have a fitted effect of over 35% in size; also: potency is read from the fitted curve at half-maximal effect
How it was run: (§5)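 qHTS format: cells plated (500/well), pin-dosed with MIPE 4.0 compounds, kept 48 h at 37 °C. Readout was CellTiter-Glo luminescence, median RLU.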

[18] = Quantitative High-Throughput drug screen in 47 multiple myeloma cell lines against the NCATS MIPE library collection: MOLP8_DSMZ cell viability assay (AID 1918977); also: nearly all actives have a fitted effect of over 45% in size; also: potency is read from the fitted curve at half-maximal effect
How it was run: as §5

[19] = Quantitative High-Throughput drug screen in 47 multiple myeloma cell lines against the NCATS MIPE library collection: NCIH929_DSMZ cell viability assay (AID 1918978); also: nearly all actives have a fitted effect of over 35% in size; also: potency is read from the fitted curve at half-maximal effect
How it was run: as §5

[20] = Quantitative High-Throughput drug screen in 47 multiple myeloma cell lines against the NCATS MIPE library collection: OCIMY1_PLB cell viability assay (AID 1918979)
How it was run: as §5

| SMILES | Potency [1] | Potency [2] | Potency [3] | Potency [4] | Potency [5] | Potency [6] | Potency [7] | Potency [8] | Potency [9] | Potency [10] | Potency [11] | Potency [12] | Potency [13] | Potency [14] | Potency [15] | Potency [16] | Potency [17] | Potency [18] | Potency [19] | outcome [20] |
| --- | --- | --- | --- | --- | --- | --- | --- | --- | --- | --- | --- | --- | --- | --- | --- | --- | --- | --- | --- | --- |
| C[C@@H]1C[C@@H]([C@H](O)CC2CC(=O)NC(=O)C2)C(=O)[C@@H](C)C1 | 662 nM (active) | 209 nM (active) | 469 nM (active) | 372 nM (active) | 418 nM (active) | 148 nM (active) | 118 nM (active) | 187 nM (active) | 1050 nM (active) | 1050 nM (active) | 1050 nM (active) | 209 nM (active) | 418 nM (active) | 1660 nM (active) | 526 nM (active) | 132 nM (active) | 662 nM (active) | 296 nM (active) | 1870 nM (active) |  |
| O=C(O)c1nn(Cc2ccc(Cl)cc2Cl)c2ccccc12 |  |  |  |  | inactive | inactive |  | inactive | inactive |  | inactive |  | inactive |  |  |  | inactive | inactive | inactive |  |
| COc1ccc(C(=O)N2CCCC2=O)cc1 | inactive | 1870 nM (active) |  |  | inactive | 3320 nM (active) |  | inactive | inactive | 935 nM (active) |  | inactive | inactive | inactive |  |  |  | inactive |  |  |
| COC(=O)C1=CCCN(C)C1 | inactive | inactive |  |  | inactive |  |  |  | inactive | 5900 nM (active) | 3 nM (active) | inactive | inactive |  |  |  | 1050 nM (active) |  | inactive | inactive |
